Test results: PubChem BioAssay AID841 (Emory University Molecular Libraries Screening Center, 2007)
About 2,100 (1.5%) of roughly 140,000 compounds were called active. This is one part of a sample in which actives are shown more often than they occur. Values without a mark were called inactive. Cut-off read from the data, not from the text of the source: active = protection mostly above about 24% (no sharp cut-off); inactive = mostly below about 26%.

Experiment: compounds protecting cells from measles virus cytopathic effect, primary screen, measles RdRp inhibitor project, single point, MLSMR library, absorbance (AID 841)
Settings: Measles virus-infected cells, CPE protection, at 4 µM, active compounds read high

| SMILES | protection (pct of control) |
| --- | --- |
| N#Cc1c(-c2ccc(F)cc2)cc(C2CC2)nc1SCC(=O)c1cccs1 | 17.3% |
| Cc1nn(-c2ccccc2)c(Cl)c1C(=O)Nc1ccccc1 | 5.22% |
| O=C(C1CCCO1)N1CCN(C(=S)Nc2cccc(Cl)c2)CC1 (stereo not drawn) | 19.2% |
| C=CCc1ccccc1OCC(=O)N/N=C/c1ccccc1OCC | 1.64% |
| Cc1ccc(-n2c(SCC(=O)Nc3ncc(Cl)cc3Cl)nc3ccccc32)cc1 | 45.3% (active) |
| CCC(=O)Nc1cccc(NC(=O)c2cccnc2)c1 | 5.87% |
| COc1ccc(CCNC(=O)COC(=O)C2CCCCC2)cc1 | 7.59% |
| CCCc1cc(=O)[nH]c(SCc2ccc(C#N)cc2)n1 | 2.18% |
| CCN(CC)C(=O)c1sc(NC(=O)c2ccco2)c(C#N)c1C | 10.4% |
| CCOC(=O)N1CCN(C(=O)Cc2ccc(-n3c(=S)[nH]c4ccccc4c3=O)cc2)CC1 | 49% (active) |
| O=C(CSc1ccc(C(F)(F)F)cc1[N+](=O)[O-])NCCOc1ccccc1 | 16.6% |
| Cc1cccc(-n2c(N)cc(=O)nc2SC(C)C(=O)NC2CCCCC2)c1 (stereo not drawn) | 20.2% |
| COc1ccccc1NC(=O)CSc1nc2sc(C)c(C)c2c(=O)n1Cc1ccco1 | 48.9% (active) |
| O=C(COc1ccc([N+](=O)[O-])cc1)Nc1ccc(N2CCCC2)cc1 | 18.8% |
| CCn1c(O)c(N=NC(=O)c2cccc(S(=O)(=O)N3CCCCC3)c2)c2ccccc21 | 28.2% |
| O=C1CCCC(O)=C1N=Nc1ccc2ncsc2c1 | 4.07% |
| C/C(CC(=O)Nc1cccc(F)c1)=N\NC(=O)C(=O)NC1CCCCC1 | 2.76% |
| CC(=O)Nc1cccc(NC(=O)c2c(-c3ccccc3)noc2C)c1 | 14.1% |
| CC(C)C(C)(C#N)NC(=O)CSc1nc2scc(-c3ccccc3)c2c(=O)[nH]1 (stereo not drawn) | 8.49% |
| CSCc1cc(N2CCOCC2)nc(SCc2ccc(Cl)cc2Cl)n1 | 71.8% (active) |
| CCCC(=O)N1c2ccc(-c3csc(N)n3)cc2CC1C (stereo not drawn) | 79.2% (active) |
| Cc1ccccc1C(CC(=O)c1cccs1)C(C#N)C#N (stereo not drawn) | 1.36% |
| CCCc1cc(=O)[nH]c(SCC(=O)OCc2ccccc2)n1 | 13.7% |
| COc1ccc(/C=C/C(=O)Nc2ccc3c(c2)OCCO3)cc1OC | 18.3% |

| SMILES | protection (pct of control) |
| --- | --- |
| Cc1cc(NS(=O)(=O)c2ccc(NC(=S)NC(=O)c3ccc(F)cc3Cl)cc2)no1 | 9.68% |
| CC(NC(=O)CSc1nc2c(cc1C#N)CN(C)CC2)c1ccccc1 (stereo not drawn) | 48.7% (active) |
| COc1ccc(NC(=O)COC(=O)Cn2c(C)nc3ccccc32)cc1OC | 50.1% (active) |
| O=C(Nc1ccccc1)N1CCN(Cc2ccccc2)CC1 | 65.6% (active) |
| CSCc1cc(N(C)C)nc(SCc2ccc(Cl)cc2Cl)n1 | 3.22% |
| Cc1nn(-c2ccccc2)c(Cl)c1/C=C/C(=O)c1ccc(O)cc1 | 21.9% |
| O=C(NCC1CCCO1)c1ccc2ccccc2n1 (stereo not drawn) | 9.11% |
| COc1ccc(C(F)(F)F)cc1N/C=C\c1nnnn1-c1ccc(C)cc1 | 30.4% (active) |
| Cc1ccccc1C1=NC(C(F)(F)F)(C(F)(F)F)c2c(n(-c3ccc(F)cc3)c(=O)[nH]c2=O)N1 | 14.5% |
| Cc1cccc(-n2c(SCC(N)=O)nc3c(c2=O)C2(CCCCC2)Cc2ccccc2-3)c1 | 29.9% (active) |
| CC(C)(C)C(=O)c1cnc(Nc2ccccc2)s1 | 2.07% |
| COC(=O)c1sccc1NC(=O)c1csc2c1CCCC2 | 9.63% |
| Cc1ccc(-c2nc3ccccc3[nH]2)cc1N | 6.87% |
| CN(Cc1ccccc1)C(=O)COC(=O)c1ccccc1Nc1ccccc1 | 18.6% |
| Cc1cc(C)c(C2C3=C(Nc4c2c(C)nn4-c2ccccn2)c2ccccc2C3=O)c(C)c1 (stereo not drawn) | 7.66% |
| OC(COc1ccccc1)Cn1cc(Br)cn1 (stereo not drawn) | 17.3% |
| O=C(CSc1ncn[nH]1)Nc1nsc(-c2ccccc2)n1 | 2.9% |
| Cc1ccc(-c2nn(-c3ccccc3)cc2/C=N/NC(=O)c2ccc3c(c2)OCO3)cc1 | 11.1% |
| C/C(=N\NC(=O)Cc1ccc(F)cc1)c1ccc(F)cc1 | 16.1% |
| CC(OC(=O)CNS(=O)(=O)/C=C/c1ccccc1)C(=O)Nc1ccc(S(=O)(=O)N2CCCC2)cc1 (stereo not drawn) | 8.77% |
| COc1ccc(C(=O)N(Cc2ccc(N(C)C)cc2)C2CCS(=O)(=O)C2)cc1 (stereo not drawn) | 1.51% |
| O=C(COc1ccc(/C=N/NC(=O)c2ccc(O)cc2)cc1)Nc1ccc([N+](=O)[O-])cc1 | 40.1% (active) |
| COc1ccc(Br)cc1C(=O)NC(=S)Nc1cc(-c2nc3ccccc3[nH]2)ccc1C | 3.52% |
| CCn1nc(C(=O)OCC(=O)N2c3ccccc3CC2C)c2ccccc2c1=O (stereo not drawn) | 10.5% |
